# “And” between values parts separate entries of the source, which are not always exact repeats. Identical values can stand only once. Inconclusive results are not listed. The source made the active and inactive calls. How the source made its calls, unless noted: active means hit-call score of the fitted dose curve at least 0.9, where 1 is the maximum; inconclusive means response in the unintended direction; inactive means score below 0.9.
# Experiments:
# [1] = Tanguay_ZF_120hpf_TRUN_legacy: (Legacy) Oregon State University Tanguay Lab 120 Hour Post-fertilization zebrafish Assay for Truncated Body (AID 2283655)
# Procedure, shortened: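 Dechorionated Tropical 5D wild-type embryos placed singly from 6 hpf and statically exposed to 120 hpf at 28C, final DMSO 0.64%. Truncated body scored as present/absent by brightfield; not scored in dead embryos.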
# [2] = Tanguay_ZF_120hpf_NC_legacy: (Legacy) Oregon State University Tanguay Lab 120 Hour Post-fertilization zebrafish Assay for Notochord and Tail Malformation (AID 2283656)
# Procedure, shortened: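 Binary scoring of notochord distortion by brightfield microscopy; embryos dying were not scored. Wild-type Tropical 5D embryos, chorion removed, exposed singly and statically from 6 to 120 hpf, 28C, sealed, 0.64% DMSO.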
# [3] = test system: Thyroperoxidase (TPO), gene 54314; assay: CCTE_Simmons_AUR_rTPO: CCTE's Amplex UltraRed Assay for Thyroperoxidase (TPO) Inhibition, Simmons Lab (AID 2283662);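 on AC50: potency for loss of signal meaning inhibition of peroxidase activity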
# Procedure, shortened: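 Cell-free peroxidase activity assay using rat thyroid gland microsomes with excess H2O2 (300 uM) and 25 uM Amplex UltraRed. Compounds tested from 5 nM to 87.5 uM; fluorescence measured after 30 min at 37C, analysed relative to DMSO baseline.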
# [4] = CCTE_Simmons_CellTiterGLO_HEK293T: Viability Assessment in CCTE's Assays for Thyroperoxidase (TPO) Inhibition, Simmons Lab (AID 2283665);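 on AC50: cells exposed to compound for 24 h before readout; actives reduce ATP signal below DMSO vehicle meaning cytotoxicity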
# Procedure, shortened: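 Cells were seeded overnight, then exposed to an eight-point series up to 87.5 uM final for 24 hours. CellTiter-Glo reagent was added and luminescence read after 20 min, giving ATP-based viability versus DMSO.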
# [5] = Tanguay_ZF_120hpf_TR_legacy: (Legacy) Oregon State University Tanguay Lab 120 Hour Post-fertilization zebrafish Assay for Touch Response (AID 2283667)
# Procedure, shortened: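 Binary touch-response call at 120 hpf, analysed as gain of signal versus DMSO baseline. Wild-type 5D larvae, static exposure at 28C, 0.64% DMSO final; 5uM trimethyltin chloride as positive control.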
# [6] = CCTE_Padilla_ZF_144hpf_TERATOSCORE: (Legacy) CCTE's 144 Hour Post-fertilization zebrafish Assay Teratoscore, Padilla Lab (AID 2283679; active means hit-call score of the fitted dose curve at least 0.9, where 1 is the maximum; inactive means score below 0.9;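 on AC50: zebrafish embryos with chorions exposed by immersion from 6-8 hpf to 5 dpf with daily renewal; teratogenicity score from eye scoring of death hatching and malformations at 144 hpf; higher score means more developmental defects relative to DMSO baseline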)
# Procedure, shortened: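 Larvae scored by eye at 144 hpf for death, hatching and malformations after a day in clean Hanks'. Before that, daily-renewed exposure at 80 uM (0.4% DMSO, 26C) from roughly 6-8 hpf through 5 dpf, 4 embryos per chemical.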
# [7] = read-out: solute carrier (SLC10A1), SLC10A1 (gene 6554); assay: LTEA_HepaRG_SLC10A1: Life Technologies and Expression Analysis (LTEA) Assay for solute carrier (SLC10A1) using HepaRG (AID 2283657; active means hit-call score of the fitted dose curve at least 0.9, where 1 is the maximum; inactive means score below 0.9); conditions: mRNA level, 48 h; actives raise or lower the signal
# Procedure, shortened: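 HepaRG, 48 h exposure, 8-pt half-log curve from 100 uM in 0.5% DMSO, duplicates. Read-out: TaqMan qRT-PCR of SLC10A1 mRNA, normalized to three housekeeping genes. Gain/loss fit vs DMSO baseline.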
# [8] = read-out: matrix metalloproteinase-1 (MMP1), MMP1 (gene 4312); assay: LTEA_HepaRG_MMP1: Life Technologies and Expression Analysis (LTEA) Assay for matrix metalloproteinase-1 (MMP1) using HepaRG (AID 2283658; active means hit-call score of the fitted dose curve at least 0.9, where 1 is the maximum; inactive means score below 0.9); conditions: mRNA level, 48 h; actives raise or lower the signal
# Protocol: LTEA_HepaRG is a cell based, multiplexed-readout assay that uses HepaRG, a human liver cell line, with measurements taken at 48 hours after chemical dosing on a 96-well plate.LTEA_HepaRG_MMP1 is one of 102 assay component(s) measured in the LTEA HepaRG cell culture assay. It is a marker of Fibrosis.Data from the assay component LTEA_HepaRG_MMP1 was analyzed into 1 endpoint. This assay endpoint, LTEA_HepaRG_MMP1, was analyzed with bidirectional fitting relative to DMSO as the negative control and baseline of activity. Using a type of inducible reporter, measures of mRNA induction for gain or loss-of-signal activity can be used to understand regulation of transcription factor activity. To generalize the intended target to other relatable targets, this assay endpoint is annotated to the protease intended target family, where the subfamily is matrix metalloproteinase.
# A total of 1060 chemcials from the ToxCast library were tested in eight-point concentration-response experiments. Cell culture and cytotoxicity assays were conducted at Thermo Fisher Scientific's Custom Services facility (Madison, WI). A single lot of human HepaRG cells (Thermo Fisher Scientific, Frederick, MD) was used for the cell culture experiments. 96-well format collagen type I coated plates of human HepaRG cells were prepared using established methods. Briefly, cryopreserved HepaRG cells were thawed, plated at a density of approximately 100,000 cells/well in HepaRG Thaw, Plate, and General Purpose media (HPRG770, Thermo Fisher Scientific), and incubated for 48 hours. 0.5% DMSO was selected as vehicle control to balance the requisite need of DMSO in HepaRG cultures to maintain differentiation (for example, baseline metabolism, proportions of hepatocytes vs. cholangiocytes), while enabling further hepatic receptor pathway activation (for example, PXR and CAR) in response to chemical exposure. 48 hours after plating, the culture medium was replaced with HepaRG Serum-Free Incudtion Media. Cells were exposed to each test chemical in duplicate and maintained in CO2 incubators for another 48 hours. Chemical plates were thawed to room temperature and 200x concentrations of treatment groups were prepared. 8-point conentration-reponse curves were made with the highest exposure at 100 uM, followed by half-log dilutions, all in 0.5% DMSO. Each test plate contained variouse controls, induction positive controls (1mM phenobarbital), cytotoxicity positive controls ([…] aflatoxin B1), vehicle controls (0.5% DMSO), and total lysis controls (0.5% DMSO). Cell morphology images were taken using an Essen IncuCyte FLR automated microscope, with six 96-well plates imaged in about 24 minutes. Images were captured and exported and JPEG files. Spent culture media was transfered to black-well plates for the LDH assay, and remaining media was sorted at -80 C for later use. Cells were treated with RLT buffer and frozen until shipped for gene expression analysis. Total RNA was isolated from the cell suspension in 75 uL of Buffer RLT (Qiagen, Germantown, MD 20874) by Quintiles/Expression Analysis (Durham, NC) using a custom isolation procedure. Total RNA from each plate well was transferred to a preamplification plate. Fluidigm's 96.96 Dynamic ArrayTM (Fluidigm, Amsterdam, the Netherlands) technology was used for gene expression analyses by quantitative reverse transcription polymerase chain reaction (qRT-PCR, performed by Quintiles/Expression Analysis, Durham, NC)89. Standard TaqManTM Assays (Applied Biosystems/ThermoFisher Scientific, Foster City, CA) were used to assess the expression of 93 genes selected based on their selectivity and sensitivity to important hepatic receptors known to be modulated by environmental chemicals; importance in human hepatocyte functionality; and hepatotoxicity. […]
# [9] = read-out: Cytochrome P450 (CYP24A1_1), CYP24A1 (gene 1591); assay: LTEA_HepaRG_CYP24A1_1: Life Technologies and Expression Analysis (LTEA) Assay for Cytochrome P450 (CYP24A1_1) using HepaRG (AID 2283671; active means hit-call score of the fitted dose curve at least 0.9, where 1 is the maximum; inactive means score below 0.9); conditions: mRNA level, 48 h; actives raise or lower the signal
# Procedure, shortened: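 Readout is CYP24A1 transcript level by qRT-PCR, normalized to three housekeeping genes, with gain or loss of signal fitted against 0.5% DMSO. Human HepaRG cells received compound for 48 h at up to 100 uM.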
# [10] = STM_H9_OrnithineISnorm_perc: Stemina devTOX quickPredict H9 human embryonic stem cell (hESC)-based Assay for Ornithine (ORN) Metabolite Biomarker, Normalized (AID 2283712; active means hit-call score of the fitted dose curve at least 0.9, where 1 is the maximum; inactive means score below 0.9;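 further: ornithine released into spent medium during last day measured by mass spectrometry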)
# Procedure, shortened: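 Ornithine secreted by H9 hESCs after 72h compound treatment (daily media/compound renewal) was quantified in final-day media by UPLC-HRMS. Values are isotope-standard-normalized, expressed relative to 0.1% DMSO, fitted in positive direction.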
smiles,measurement,setting,value
CCC(=C(c1ccc(O)cc1)c1ccc(OCCN(C)C)cc1)c1ccccc1,outcome,[1],inactive
same,outcome,[2],inactive
same,AC50,[3],9.22 µM (active) and 8.64 µM (active)
same,AC50,[4],8.78 µM (active) and 3.78 µM (active)
same,outcome,[5],inactive
same,AC50,[6],7.87 µM (active)
O=c1c(-c2ccc(O)cc2)coc2cc(O)ccc12,outcome,[1],inactive
same,outcome,[2],inactive
same,AC50,[3],9.2 µM (active)
same,AC50,[4],0.393 µM (active)
same,outcome,[6],inactive
ClC1=C(Cl)C(Cl)(Cl)C(Cl)=C1Cl,outcome,[1],inactive
same,outcome,[2],inactive
same,outcome,[7],inactive
same,outcome,[8],inactive
same,outcome,[9],inactive
same,AC50,[6],4.87 µM (active)
CCCCCCCCCCCCN1CCCC1=O,AC50,[1],34.7 µM (active)
same,outcome,[2],inactive
same,AC50,[3],17.4 µM (active)
same,AC50,[4],14.9 µM (active)
same,AC50,[6],8.11 µM (active)
CC1=C(/C=C/C(C)=C/C=C/C(C)=C/C(=O)O)C(C)(C)CCC1,AC50,[1],0.168 µM (active)
same,AC50,[2],0.272 µM (active)
same,AC50,[3],25 µM (active)
same,AC50,[6],0.0081 µM (active)
same,AC50,[10],0.0785 µM (active)
CC[C@H](c1ccc(O)cc1)[C@@H](CC)c1ccc(O)cc1,outcome,[1],inactive
same,outcome,[2],inactive
same,AC50,[3],4.36 µM (active)
same,AC50,[4],2.25 µM (active)
same,AC50,[6],14.9 µM (active)
CCCCCCCCC(=O)O,outcome,[1],inactive
same,outcome,[2],inactive
CCOC(=O)CC(O)(CC(=O)OCC)C(=O)OCC,outcome,[1],inactive
same,outcome,[2],inactive
NC(=O)N(O)[C@@H]1C=C[C@H](Oc2cccc(Oc3ccc(F)cc3)c2)C1,outcome,[1],inactive
same,outcome,[2],inactive
same,AC50,[3],6.75 µM (active)
same,AC50,[4],33.1 µM (active)
same,AC50,[6],14.9 µM (active)
CCCCC(CC)COC(=O)CCCCC(=O)OCc1ccccc1 (stereo not given),outcome,[1],inactive
same,outcome,[2],inactive
CCCOC(=O)c1ccc(O)cc1,AC50,[1],32.9 µM (active)
same,outcome,[2],inactive
same,AC50,[5],41.5 µM (active)
same,AC50,[6],14.9 µM (active)
NC(=O)N1C(=O)C(C(=O)c2cc(Cl)cs2)c2cc(F)c(Cl)cc21 (stereo not given),outcome,[1],inactive
same,outcome,[2],inactive
same,outcome,[5],inactive
same,AC50,[6],4.57 µM (active)
CC[C@H](C)[C@@H](C(=O)O)n1sc2ccccc2c1=O,outcome,[1],inactive
same,outcome,[2],inactive
CN1CCN(c2ccccc2/C=C2\SCCN(c3ccc(Cl)c(Cl)c3)C2=O)CC1,outcome,[1],inactive
same,outcome,[2],inactive
same,outcome,[3],inactive
same,AC50,[4],9.55 µM (active)
same,AC50,[6],5.38 µM (active)
same,AC50,[10],6.56 µM (active)
O=C(O)c1ccccc1C(c1ccc(O)cc1)c1ccc(O)cc1,outcome,[1],inactive
same,outcome,[2],inactive
same,AC50,[3],4.26 µM (active)
same,outcome,[4],inactive
same,outcome,[6],inactive
CCCCCCCC(=O)O,outcome,[1],inactive
same,outcome,[2],inactive
CCCCC(CC)COC(=O)CCCCC(=O)OCC(CC)CCCC (stereo not given),outcome,[1],inactive
same,outcome,[2],inactive
same,outcome,[5],inactive
same,outcome,[6],inactive
CCCCCCCCCCCCc1ccccc1S(=O)(=O)O,outcome,[1],inactive
same,outcome,[2],inactive
same,AC50,[3],37.3 µM (active)
same,AC50,[4],33.9 µM (active)
same,AC50,[6],3.26 µM (active)
same,AC50,[10],0.00695 µM (active)
C#C[C@]1(O)CC[C@H]2[C@@H]3CCC4=CC(=O)CC[C@@H]4[C@H]3CC[C@@]21C,outcome,[1],inactive
same,outcome,[2],inactive
same,AC50,[7],9.92 µM (active)
same,outcome,[8],inactive
same,AC50,[3],64.9 µM (active)
same,AC50,[4],66 µM (active)
same,outcome,[5],inactive
same,outcome,[9],inactive
same,AC50,[6],16.1 µM (active)
same,AC50,[10],74.6 µM (active)
CCN(CC)CCNc1ccc(CNC=O)c2sc3ccc(OC)cc3c(=O)c12,outcome,[1],inactive
same,outcome,[2],inactive
same,AC50,[3],24.9 µM (active)
same,AC50,[4],22.1 µM (active)
same,AC50,[6],57.8 µM (active)
same,AC50,[10],7.85 µM (active)
CC(O)CO (stereo not given),outcome,[1],inactive
same,outcome,[2],inactive
same,outcome,[7],inactive
same,outcome,[8],inactive
same,outcome,[9],inactive
Oc1cc2ccccc2c2ccccc12,AC50,[1],38.3 µM (active)
same,outcome,[2],inactive
same,AC50,[3],1.72 µM (active)
same,AC50,[4],1.4 µM (active)
same,AC50,[6],4.98 µM (active)
Nc1cccc2c(N)cccc12,outcome,[1],inactive
same,outcome,[2],inactive
same,AC50,[3],2.06 µM (active)
same,AC50,[4],30.1 µM (active)
same,AC50,[6],48.9 µM (active)
same,outcome,[10],inactive
CCc1nn(C2CCCCC2)c2cc(C3(C#N)CCC(C(=O)O)CC3)ccc12 (stereo not given),AC50,[1],0.171 µM (active)
same,outcome,[2],inactive
same,AC50,[5],2.48 µM (active)
same,AC50,[6],0.263 µM (active)
CC(C)(C)c1cc(C(C)(C)C)c(O)c(C(C)(C)C)c1,outcome,[1],inactive
same,outcome,[2],inactive
same,outcome,[7],inactive
same,outcome,[8],inactive
same,AC50,[3],2.65 µM (active)
same,AC50,[4],9.06 µM (active)
same,outcome,[9],inactive
same,AC50,[6],7.36 µM (active)
